# Screening data from PubChem.
# A selection: hits, their analogues and other compounds. The true share with any hit is near 2.4%.
# CHO-K1 Ca antag: counter-screen for M1 antagonists: effect in parental CHO-K1 cells; ATP-induced calcium, Fluo-8 fluorescence; inhibition, % at 3 µM; 360,000 tested, 0.6% active; AID 602250;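 active = inhibition above a per-plate cutoff, the plate's mean sample inhibition plus 3 SD, cut at about 24% in these data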;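 note: 0% = DMSO plus EC80 ATP and 100% = DMSO alone without ATP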
# CHRM1 agonist: human M1 muscarinic receptor agonists, primary screen, Fluo-8 calcium fluorescence, CHO-K1 cells, HTS; Muscarinic acetylcholine receptor M1 (Homo sapiens), P11229; CHO-K1 hM1, agonist mode; 0% DMSO, 100% acetylcholine EC100; AID 588814, 2011; activation, % at 3 µM; 360,000 tested, 0.33% active;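 active = activation above the run's mean compound activation plus 3 SD, cut at about 16% in these data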;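 note: peak over basal fluorescence ratio within a 140 s kinetic read after compound addition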
# Target sequence (P11229 whole entry, looked up): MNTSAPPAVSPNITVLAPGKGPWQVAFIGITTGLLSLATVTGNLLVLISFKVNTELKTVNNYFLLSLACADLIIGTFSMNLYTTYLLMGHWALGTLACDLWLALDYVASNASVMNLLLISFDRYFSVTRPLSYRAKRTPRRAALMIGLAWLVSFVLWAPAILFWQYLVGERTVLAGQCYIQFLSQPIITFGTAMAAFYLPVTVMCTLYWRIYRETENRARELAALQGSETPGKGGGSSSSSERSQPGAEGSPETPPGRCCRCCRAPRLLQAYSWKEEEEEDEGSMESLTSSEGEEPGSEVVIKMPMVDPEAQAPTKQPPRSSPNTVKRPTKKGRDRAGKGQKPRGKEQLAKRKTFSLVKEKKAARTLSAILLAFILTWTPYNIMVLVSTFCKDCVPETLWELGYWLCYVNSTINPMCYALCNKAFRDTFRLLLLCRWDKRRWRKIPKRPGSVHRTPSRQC
# M1 ag parental: counter-screen for M1 agonists: effect in parental CHO-K1 cells; 360,000 tested, 0.48% active; activation, % at 3 µM; Fluo-8 calcium fluorescence; scaled to maximal ATP response, vehicle zero; in the data active = activation above about 15%;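 note: untransfected CHO-K1 host cells lacking M1 receptor as counterscreen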
# M1 PAM: human M1 muscarinic receptor positive allosteric modulators, primary screen, CHO-K1 cells, Fluo-8 calcium fluorescence, 1536-well | Muscarinic acetylcholine receptor M1 (Homo sapiens), P11229 | CHO-K1 hM1, ACh EC20; 0% = ACh EC20, 100% = maximal ACh | activation, % at 3 µM | 360,000 tested, 0.088% active; in the data active = activation above about 19%, passing the limit was not always enough
# M1 PAM parental: nonselective calcium activators in parental CHO-K1 cells, primary screen, counter-screen for M1 PAM project, cell-based, Fluo-8 calcium fluorescence, full deck, 1536-well; ATP EC20; 0% at ATP EC20, 100% at ATP max; activation, % at 3 µM; AID 602247, 2012; 360,000 tested, 0.02% active;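 active = activation above the run cutoff, the mean activation of all test compounds plus 3 SD, cut at about 40% in these data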;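 note: peak over basal fluorescence ratio in a 140 s read after ATP addition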
# CHRM1 antagonist: human M1 muscarinic receptor antagonists, primary screen, CHO-K1 cells, Fluo-8 calcium fluorescence, 1536-well; CHO-K1 hM1, ACh EC80 antagonist; inhibition, % at 3 µM; 360,000 tested, 1.3% active; Muscarinic acetylcholine receptor M1 (Homo sapiens), P11229; AID 588852, 2011;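 active = percent inhibition above its own plate's cutoff, namely the mean of that plate's compound wells plus 3 SD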;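 note: peak over basal fluorescence ratio during 140 s after agonist addition; 0% = ACh EC80 plus DMSO and 100% = DMSO alone without agonist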
# * marks the source's active call; other numbers are inactive results; . = no result given.
SMILES,CHO-K1 Ca antag,CHRM1 agonist,M1 ag parental,M1 PAM,M1 PAM parental,CHRM1 antagonist
C=C(C)CSc1nc2sc3c(c2c(=O)n1C1CCCCC1)CCN(C)C3,-16.2,-6.7,-0.4,-21.8,12.2,31.4*
COc1cc(C2N(C)C(=O)c3ccccc3N2C)ccc1O (stereo not drawn),-0.1,-4.5,16.8*,0.1,6.2,5.4
COC(=O)[C@H](CC(C)C)NC(=O)Cn1cnc2c(SC)nc(N)nc21,-14.4,10.2,1.2,9.9,25.9,-14.1
CC(=O)Nc1cccc(NC(=O)c2cc(-c3cccnc3)nc3ccc(Br)cc23)c1,5.8,-4.7,5.8,-22.4,-16.1,41.6*
COc1ccc(CN(C)CCCn2cnc(C(=O)Nc3ccc(C)c(C)c3)n2)cc1OC,-6.6,-7.9,1.6,11.0,18.1,0.9
Cc1ccc(C)n1CCN1CCN(CC(=O)Nc2ccc(S(N)(=O)=O)cc2)CC1,29.3*,-3.1,-0.4,-5.3,-5.0,16.9
CCC(=O)Oc1ccc(NC(=O)c2ccco2)cc1,-14.4,-1.7,0.7,7.2,-0.4,-8.3
O=C(CCNS(=O)(=O)c1ccccc1)OCC(=O)c1ccc(Cl)cc1,-0.7,1.9,13.2,-0.1,1.1,3.5
CC1CN(C(=O)C(C)OC(=O)c2ccc3ncsc3c2)CC(C)O1 (stereo not drawn),-10.6,0.7,0.2,10.9,3.5,-7.8
CN(C)N(Cc1ccccc1)C(=O)C(O)(c1ccccc1)c1ccccc1,-4.0,-7.5,3.2,-6.5,13.0,4.7
COc1ccc(N2CCN(C(=O)Cn3nnc(-c4ccc(OC)c(OC)c4)n3)CC2)cc1,-11.2,-0.8,0.3,0.9,-5.0,-3.8
Cc1cc2c3c([nH]c2cc1S(=O)(=O)NCc1ccc(CN2CCCCCC2)o1)CC(C)(C)CC3=O,-13.2,-13.7,0.0,-36.4,18.2,52.3*
COc1ccc(C2C3=C(COC3=O)Oc3cc4c(cc32)OCO4)cc1OC (stereo not drawn),-14.2,-1.2,0.1,28.5*,7.6,-25.4
CC1CCN(CCC(=O)N2CCCc3c2c(=O)oc2ccc(O)cc32)CC1,-6.4,-6.4,-0.1,-1.8,4.9,-2.4
CCOC(=O)c1c(-c2ccccc2)csc1NC(=O)/C(C#N)=C/c1ccc(O)c(OC)c1,20.9,16.7*,12.8,3.6,10.1,29.4
Cc1cc(C)nc(N2CCCC(C(=O)Nc3cccc(Cl)c3)C2)n1 (stereo not drawn),-12.6,-4.6,0.1,4.6,6.5,-9.6
O=C(Cc1ccc(Cl)cc1)Nc1ccccc1Sc1ccccc1,-8.2,-8.7,0.9,0.1,14.2,-3.5
CCOC(=O)C1CCN(c2ccccc2CN2CCN(c3ccccc3OCC)CC2)CC1,20.5,-6.6,5.0,-23.1,-7.9,47.5*
O=C(COC(=O)CNC(=O)c1ccco1)NCCN1C(=O)CSC1=O,30.6*,-1.9,-0.2,5.4,-5.6,2.5
CC1CCN(CC(=O)Nc2ccc(S(=O)(=O)NC3CC3)cc2)CC1,-3.9,-6.5,0.0,-24.9,-0.9,74.0*
CC(C(=O)NCC1CCCCC1)N1CCN(S(=O)(=O)c2cccs2)CC1 (stereo not drawn),6.2,-5.2,0.3,-6.3,-5.4,11.7
Cc1nc(NC(=O)C2CC2)sc1C(=O)Nc1ccccc1Cl,6.7,2.9,-0.1,3.3,-8.6,7.3
CC(NC(=O)Nc1cccc(Cl)c1)C(c1cccs1)N1CCCC1 (stereo not drawn),4.7,-7.0,14.0,-6.3,8.6,9.5
CCOC(=O)c1ccc(NC(=S)NCC(O)c2ccccc2)cc1 (stereo not drawn),11.5,-2.6,12.8,-13.5,5.8,34.4*
CCOC(=O)Nc1ccc2c(c1)N(C(=O)CN1CCN(C)CC1)c1ccccc1S2,-6.5,-7.3,2.0,-20.8,17.4,75.4*
SMILES,CHO-K1 Ca antag,CHRM1 agonist,M1 ag parental,M1 PAM,M1 PAM parental,CHRM1 antagonist
c1ccc(Oc2ccc(-c3ccn[nH]3)cc2)cc1,2.3,-2.9,0.7,2.2,-18.2,-3.2
CC(C)C[C@@H]1COc2cc(N3CC[C@H](O)C3)ccc2S(=O)(=O)N1,-1.9,.,0.4,.,17.2,.
CCOc1ccc(N(CC(=O)N2CCCC2)S(=O)(=O)c2ccc(Cl)cc2)cc1,-27.3,-5.6,0.4,7.9,8.5,-11.3
CCC1CCCCN1CCCNC(=O)Cn1nc(C)n2nc(-c3ccccc3)cc2c1=O (stereo not drawn),-15.4,-13.8,0.1,2.5,3.5,-12.5
CCN(CC)S(=O)(=O)c1cccc(C(=O)N/N=C/c2ccc(OC)c(O)c2)c1,26.6*,1.6,1.1,8.0,-14.4,1.7
Cc1cccc(C)c1C(OCCN(C)C)C1CCCCC1 (stereo not drawn),8.4,-8.0,0.7,-26.0,2.9,99.2*
Cc1ccc(Cc2nnc(SCC(=O)Nc3ccccc3)n(N)c2=O)cc1,-1.6,-1.9,0.0,2.6,1.9,-0.6
CCN1C(=O)C(=O)N(CC(=O)c2[nH]c(C)c(C(C)=O)c2C)C1=O,-4.0,-2.6,0.3,0.8,-0.7,2.1
CN(C)c1cccc(C(=O)OCC(=O)Nc2ccccc2Sc2ccccc2)c1,31.1*,-5.6,-0.7,-11.3,-13.9,18.2
COc1ccc(CN(C)C(=O)C2CSC3(C)CCC(=O)N23)cc1OC (stereo not drawn),-28.1,-1.9,0.9,11.6,22.2,-12.1
CN(CC(=O)Nc1ccccc1Br)CC(=O)Nc1ccccc1C(F)(F)F,-13.8,-2.0,3.4,7.1,-0.1,-4.5
CSCC[C@H](NC(=O)C1=NN(c2c(F)c(F)cc(F)c2F)C(=O)CC1)c1nc2ccccc2[nH]1,-14.8,-4.2,0.1,5.0,4.8,-27.4
CN(C)S(=O)(=O)c1cccc(NC(=O)c2ccc(OC(F)(F)F)cc2)c1,12.8,-5.3,19.4*,-18.2,4.8,17.8
O=C(NC(=S)Nc1ccc(F)c(Cl)c1)C1CC1,-11.1,-4.9,0.2,7.4,21.0,-19.8
COC(=O)c1ccc(NC(=S)NCc2ccco2)cc1,29.8*,2.0,0.9,-3.3,-13.8,4.4
